gsp antagonist: antagonizes gsp, the McCune-Albright syndrome mutation | actives 0.4% (n = 340,000) | gsp-mutant cells, cAMP HTRF, 30 min | Potency, µM (highest dose often 76.9 µM), most hits filed as inhibitors; calls by dose curve; cell line not stated here;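 further: intracellular cAMP measured with PDE inhibitor Ro 20-1724 present during compound exposure; nearly all actives have a fitted effect of over 65% in size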
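Measurement of cellular cAMP by homogeneous time-resolved fluorescence following a 30 min compound exposure at 37C. The PDE inhibitor […] was present throughout; the assay buffer was DPBS with 0.05% BSA and 0.005% Tween 20.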
Akt phos inh: blocks phosphorylation of Akt. Neuro2A IGF-stimulated pAkt S473 HTRF, 20 min; stronger effect = lower value. activity change, % for hits at 50 µM. actives 0.32% (n = 360,000). AID 651550; in the data active means activity change below about -80%; inconclusive means mostly about -51% to -80%
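Neuro2A cells (4,500/well, DMEM with 0.5% FBS) were treated with compound at a single 50 µM final concentration, stimulated with 6 nM IGF for 20 min at 37 °C, and lysed. Phospho-Akt Ser473 was read by HTRF as 665/615 ratio ×10^4.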
RXFP1 agonist: RXFP1 (human) receptor agonism. Q9HBX9. HEK293T-RXFP1 cAMP TR-FRET, 30 min; response scale: percent of porcine relaxin response, buffer zero. Potency, µM (titrated, usually from 57.5 µM), hits mostly activators. actives 0.3% (n = 370,000). AID 2676; active means well fitted activation curve with a large enough effect; inconclusive means small, poorly fitted or top-dose-only effect; further: nearly all actives have a fitted effect of over 60% in size
Target sequence (Q9HBX9 whole entry, looked up): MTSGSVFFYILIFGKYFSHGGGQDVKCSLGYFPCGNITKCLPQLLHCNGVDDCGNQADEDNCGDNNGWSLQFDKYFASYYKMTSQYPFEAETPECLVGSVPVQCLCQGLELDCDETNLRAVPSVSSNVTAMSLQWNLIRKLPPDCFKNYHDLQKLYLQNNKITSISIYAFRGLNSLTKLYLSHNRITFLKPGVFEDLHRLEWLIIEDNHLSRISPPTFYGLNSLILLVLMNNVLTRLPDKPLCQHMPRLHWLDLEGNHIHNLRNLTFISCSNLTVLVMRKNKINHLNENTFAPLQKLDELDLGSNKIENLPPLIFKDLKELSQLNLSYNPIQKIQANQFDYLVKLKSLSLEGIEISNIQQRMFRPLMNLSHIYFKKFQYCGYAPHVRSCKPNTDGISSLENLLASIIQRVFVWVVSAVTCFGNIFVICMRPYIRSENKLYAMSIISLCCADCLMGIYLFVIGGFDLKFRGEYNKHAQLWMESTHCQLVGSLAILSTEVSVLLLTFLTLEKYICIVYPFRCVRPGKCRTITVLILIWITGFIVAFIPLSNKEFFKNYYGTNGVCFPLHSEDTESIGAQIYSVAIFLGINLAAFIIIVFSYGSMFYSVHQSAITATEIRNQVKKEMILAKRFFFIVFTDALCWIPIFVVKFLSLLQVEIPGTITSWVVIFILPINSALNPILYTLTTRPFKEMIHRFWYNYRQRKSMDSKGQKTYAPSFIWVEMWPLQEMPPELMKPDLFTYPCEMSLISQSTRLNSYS
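Agonist response is measured as cAMP accumulation in an RXFP1-transfected HEK293T line under PDE4 inhibition. Values are scaled between buffer-only and 29 nM porcine relaxin, and EC50s come from standard Hill equation fits.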
ClpP mod: qHTS Assay for Activators of ClpP; ATP-dependent Clp protease proteolytic subunit (Bacillus subtilis (strain 168)), P80244; purified B. subtilis ClpP, FRET peptide cleavage, 20 min; Potency, µM (titrated, usually from 57.5 µM); actives 1.9% (n = 340,000); AID 651965, 2013; active means well fitted falling curve with a large enough effect; inconclusive means small, poorly fitted or top-dose-only effect; inactive means no such curve, though single readings can be large or run the other way; further: the source files actives as falling curves though it sought activators and does not explain the sign; nearly all actives have a fitted effect of over 65% in size
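FRET quenching reversal measured ClpP activation: 10 microg/mL B. subtilis ClpP at pH 8 with the FRET-FV decapeptide, read at 430 nm after 320 nm excitation. The 20-min minus 0-min signal was scaled between DMSO/no-enzyme wells and ADEP (5.8 microM final).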
gsp ag: activates gsp, the McCune-Albright syndrome mutation; gsp mutant cells, cAMP HTRF, 30 min; Potency, µM (series often up to 76.9 µM), actives largely listed as activators; actives 0.13% (n = 340,000); AID 624287; active means well fitted activation curve with a large enough effect; inconclusive means small, poorly fitted or top-dose-only effect, or another doubt; inactive means no such curve, though single readings can be large or run the other way; cell line not stated here;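 further: phosphodiesterase inhibitor Ro 20-1724 added with compounds to block cAMP breakdown; nearly all actives have a fitted effect of over 60% in size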
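Cells stably selected in G418 were plated at 2000/well, grown 16-24 hr, then given compounds in DMSO with the PDE inhibitor […] (300 uM solution added) for 30 min at 37C; cAMP was read by HTRF.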
RXFP1 antag: blocks the human relaxin receptor RXFP1; Q9HBX9; HEK293-RXFP1, relaxin-stimulated cAMP HTRF, 30 min; stronger effect = lower value; activity change, negative = inhibition, % at 57.5 µM; actives 0.59% (n = 350,000); AID 1259400;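 active means activity change of -60% or lower, but not beyond a set lower limit; inconclusive means change between -60% and -40%, or beyond the set limit; inactive means change above -40%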
Large screens that a line does not name were inactive; ! = not confirmed by another sample. Most compounds without a hit are left out; they make up all but 2.7% or so of the library.

O=C(NCC1CCCO1)C1c2ccccc2C(=O)N1Cc1ccc2c(c1)OCO2 (stereo not given)	ClpP mod 22µM
CN(C)CCCN(C(=O)c1ccc2ccccc2c1)c1nc2cc3c(cc2s1)OCO3	RXFP1 antag -61
C[C@@H]1CCCCO[C@@H](CN(C)C(=O)Nc2ccccc2)[C@@H](C)CN([C@H](C)CO)C(=O)c2cc(N(C)C)ccc2O1	gsp ag 14.1µM (no result: gsp antagonist, RXFP1 agonist)
Cc1cccc2cc(CN(Cc3ccccc3)C(=S)NCCCN(C)C)c(=O)[nH]c12	gsp ag inconclusive (no result: ClpP mod)
CCOC(=O)CSc1nnc2n(-c3ccccc3)c(=O)c3c4c(sc3n12)CC(C(C)(C)C)CC4 (stereo not given)	RXFP1 antag -69 (no result: gsp antagonist, Akt phos inh, gsp ag)
COc1ccc(S(=O)(=O)Nc2ccccc2C(=O)Nc2nc(-c3ccc(F)cc3)cs2)cc1OC	gsp antagonist 35µM, ClpP mod 16µM
CCN1CCN(C(=O)c2ccc3c(c2)N(Cc2ccc(F)cc2)C(=O)c2ccccc2S3(=O)=O)CC1	none (no result: gsp antagonist, Akt phos inh, gsp ag)
Cc1ccc(C)c(NS(=O)(=O)c2ccc3c(c2)CCCN3C(=O)C2CCC2)c1	RXFP1 antag -63.4 (no result: gsp antagonist, Akt phos inh, gsp ag)
CNc1ncnc2sc(-c3ccccc3)cc12	ClpP mod 14.1µM
Cc1cc(NC(=O)CSc2ncn(-c3ccccc3)n2)no1	Akt phos inh -111.6%
CCOc1ccc2nc(N(CCCN(C)C)C(=O)c3ccc4c(c3)CCCC4)sc2c1	none
Cc1ccc(-c2c(C(=O)N/N=C/c3ccc(OC(C)C)cc3)nnn2-c2nonc2N)cc1	gsp antagonist inconclusive, ClpP mod 28µM
CCCn1cc(S(=O)(=O)c2ccccc2)c(=O)c2cc(CC)ccc21	none
COc1ccc(OC)c(Nc2ncnc3sc(-c4ccccc4)cc23)c1	gsp antagonist inconclusive, ClpP mod inconclusive
CNc1ccccc1C(=O)OC(C)C(=O)Nc1ccc(S(=O)(=O)N2CCCC2)cc1 (stereo not given)	ClpP mod 28µM
Cc1ccc(-c2nc3ccc(C(=O)O)cc3nc2-c2ccc(C)cc2)cc1	gsp antagonist inconclusive, Akt phos inh -123%, ClpP mod inconclusive
COc1cc(-c2nc3ccc4ccccc4c3c3c2CCC3)cc(OC)c1O	none
COc1ccccc1OCC(=O)Nc1cc(Cl)ccc1N1CCCCC1	gsp antagonist inconclusive
O=[N+]([O-])c1ccc(NN=Cc2cccc(O)c2)nc1	none (no result: RXFP1 agonist, ClpP mod)
CCN(CC)c1ccc(/C=N/NC(=O)Cc2cccs2)c(O)c1	ClpP mod 28µM
COc1ccc(NC(=S)NCc2ccccc2)c(OC)c1	RXFP1 antag -73 (no result: ClpP mod)
Cc1nn(C(C)C(=O)NCc2ccc(OC(C)C)cc2)c(=O)c2c1sc1ccccc12 (stereo not given)	ClpP mod inconclusive (no result: gsp antagonist, Akt phos inh, gsp ag)
O=C(NCc1ccccc1F)c1ccc2c(c1)OCCO2	none
O=C(CSc1nc2ccc([N+](=O)[O-])cc2[nH]1)NC1CCCCCC1	gsp antagonist 40µM
Cc1ccc(NS(=O)(=O)c2ccc(Cl)c(C(=O)Nc3ccccc3-c3nc4ccccc4[nH]3)c2)cc1C	ClpP mod 35µM
CCC(C(=O)NCCc1ccco1)n1nc(C)c2c(C)n(-c3ccccc3)nc2c1=O (stereo not given)	none
Cc1ccc(-c2nnn(CC(=O)Nc3ccc4nn(-c5ccccc5)nc4c3)n2)o1	ClpP mod 14.1µM
Cc1cccc(Cl)c1NC(=O)NCCCN1CCCCC1C (stereo not given)	none (no result: gsp antagonist, RXFP1 agonist, gsp ag, RXFP1 antag)
CCOC(=O)c1[nH]c2ccccc2c1NC(=O)CCN1CCN(C(=O)OCC)CC1	ClpP mod 22µM
O=S(=O)(c1ccccc1)N(Cc1ccccc1)c1ccccn1	none
COc1cccc(C(=O)Nc2c3c(nn2-c2ccc(Cl)cc2)CS(=O)(=O)C3)c1	none (no result: gsp antagonist, Akt phos inh, gsp ag, RXFP1 antag)
O=c1c2c(nc3cc(-c4ccc(Br)cc4)[nH]n13)CCCC2	none (no result: ClpP mod)
Cc1cccc(N2CCN(C(=O)c3cc4ccc5cccnc5c4[nH]3)CC2C)c1 (stereo not given)	ClpP mod inconclusive, RXFP1 antag -61.5 (no result: gsp antagonist, Akt phos inh, gsp ag)
CCc1ccccc1NC(=O)CN1C(=O)CCn2nc(-c3cccn3C)cc21	none (no result: gsp antagonist, Akt phos inh, gsp ag)
COc1ccc(C(=O)Nc2cccc3c2CCCC3)cc1	none
CN(C(=O)CN1C(=O)c2cccc(N)c2C1=O)C1CCCCC1	gsp antagonist inconclusive
Clc1cc(Cl)cc(Nc2ccccc2CN(C/C=C/c2ccc3c(c2)OCO3)Cc2ccccc2)c1	gsp ag inconclusive (no result: gsp antagonist, RXFP1 agonist)
CC1=C(C)/C(=N\OS(=O)(=O)c2ccccc2)C=CC1=O	gsp antagonist inconclusive, RXFP1 antag -114.0
COc1cccc2sc(N(CCCN(C)C)C(=O)c3ccc(S(=O)(=O)N4CCCc5ccccc54)cc3)nc12	gsp ag inconclusive, RXFP1 antag -88
O=C(C[n+]1cc(Br)cc(Br)c1)c1ccc2ccccc2c1	none (no result: gsp antagonist, Akt phos inh, RXFP1 agonist, gsp ag, RXFP1 antag)
CCOC(=O)c1c(-c2ccc(C)cc2)cn2ccccc12	ClpP mod 13µM
CCOC(=O)c1[nH]c2ccc(OC)cc2c1NC(=O)CN1CCC2(CC1)OCCO2	ClpP mod 14µM
CCOC(=O)c1ccc2nc(Nc3nc4ccc(F)cc4s3)sc2c1	ClpP mod 16µM
Cc1onc(-c2ccccc2)c1C(=O)n1nnc2ccccc21	ClpP mod 28µM, gsp ag inconclusive
C=CCNC(=O)NC(=O)COC(=O)c1nc2nccc(C)n2n1	RXFP1 agonist 16µM, gsp ag inconclusive (no result: ClpP mod)
Cc1n[nH]c(C)c1N1C(=O)c2cccc3c(Br)ccc(c23)C1=O	Akt phos inh -113%
CCCCN(C)C(=O)CCC(=O)NNc1nc2ccccc2c2nc(C)nn12	ClpP mod 25.1µM!
CCC(c1nnc(SCC(=O)Nc2cc(S(C)(=O)=O)ccc2Cl)n1Cc1ccccc1)N(C)C (stereo not given)	ClpP mod 31.6µM
Cc1cc(C)n2nc(SCC(=O)N(Cc3ccccc3)C3CCS(=O)(=O)C3)nc2n1 (stereo not given)	gsp ag inconclusive (no result: ClpP mod)
O=C(O)Cc1sc(-c2ccccc2)nc1-c1ccccc1	ClpP mod 32µM, gsp ag inconclusive
COC(=O)c1ccc2nc(Nc3nc4c(F)cc(F)cc4s3)sc2c1	ClpP mod 32µM
CC(C)NCCCC1(C(N)=O)c2ccccc2-c2ccccc21	none (no result: gsp antagonist, Akt phos inh, RXFP1 agonist, ClpP mod, gsp ag)
COc1ccc(OC)c(CNCc2c(C(=O)O)n(Cc3cccc(F)c3)c3cc(OC)ccc23)c1	none (no result: gsp antagonist, Akt phos inh, gsp ag)
Cc1ccc(N2C(=O)N(CC(=O)Nc3cc(F)ccc3C)C(=O)C2C)cc1 (stereo not given)	none
COc1ccc(C(=O)N2c3ccccc3C(C)(c3ccc(Cl)cc3)CC2(C)C)cc1 (stereo not given)	none (no result: gsp antagonist, Akt phos inh, gsp ag)
CCOC(=O)c1c(-c2ccccc2)cn2ccccc12	ClpP mod inconclusive, gsp ag inconclusive
Cc1ccc(CSC2=Nc3ccccc3C3=NC(=O)CN23)cc1	gsp ag inconclusive
